# MmCpn inh – M. maripaludis TRiC chaperonin inhibition; purified Mm-Cpn ATPase, ADP Transcreener TR-FRET; Potency, µM (series often up to 76.9 µM), inactives show at the top dose activity, negative = inhibition, usual class: inhibitors; actives 0.031% (n = 330,000); AID 504842; further: potency means the concentration at half of the fitted maximal effect; nearly all actives have a fitted effect of over 80% in size
#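 ATP (10 uM final) was added to archaeal chaperonin (25 nM final) after 10 min exposure to test compound at 37°C; after 30 min further incubation, ADP was detected by competitive TR-FRET.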
# Sfp PPTase inh – inhibitors of Bacillus subtilis Sfp phosphopantetheinyl transferase. Biochemical Sfp PPTase activity, qHTS. Potency, µM, for inactives: largest response in the series, negative = inhibition, usual class: inhibitors. actives 3.5% (n = 310,000). AID 1490;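 further: the enzyme is Sfp with the accession as filed and its product quenches rhodamine fluorescence; potency means the concentration at half of the fitted maximal effect; 0% = enzyme reaction without inhibitor and -100% = no enzyme wells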
#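 After 15 min at room temperature with compound, 15 nM Sfp received 5 uM rhodamine-CoA plus 12.5 uM BHQ-2-ybbR (50 mM Hepes pH 7.6, 10 mM MgCl2). Rate came from the fluorescence difference over 30 min, ex 525/em 598 nm.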
# CCT chaperon mod – modulators of cytosolic chaperonin (CCT/TRiC) activity; purified chaperonin ATPase assay, HTRF ADP detection, 30 min; activity change, % (no concentration beside the values), hits read low; actives 0.3% (n = 360,000); AID 651819; in the data active means activity change below about -30%
#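 ATPase activity: ADP formed was measured by HTRF Transcreener (665/615 nm ratio) after 30 min at 37 deg C with 10 uM ATP. Compounds screened at one 76 uM concentration against 40 or 20 nM TRiC in Tris pH 7.4/KCl/MgCl2/DTT buffer.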
# PLK1 PBD inh – inhibitors of human PLK1 polo-box domain binding. AID 720504. Potency, µM, for inactives: max response, negative = inhibition, hits mostly inhibitors. P53350. Plk1 PBD binding of FITC phosphopeptide, fluorescence polarization. actives 2.8% (n = 360,000); further: potency means the concentration at half of the fitted maximal effect; series mostly up to about 57 µM; nearly all actives have a fitted effect of over 65% in size
# Target sequence (P53350 whole entry, looked up, the tested form may be a part): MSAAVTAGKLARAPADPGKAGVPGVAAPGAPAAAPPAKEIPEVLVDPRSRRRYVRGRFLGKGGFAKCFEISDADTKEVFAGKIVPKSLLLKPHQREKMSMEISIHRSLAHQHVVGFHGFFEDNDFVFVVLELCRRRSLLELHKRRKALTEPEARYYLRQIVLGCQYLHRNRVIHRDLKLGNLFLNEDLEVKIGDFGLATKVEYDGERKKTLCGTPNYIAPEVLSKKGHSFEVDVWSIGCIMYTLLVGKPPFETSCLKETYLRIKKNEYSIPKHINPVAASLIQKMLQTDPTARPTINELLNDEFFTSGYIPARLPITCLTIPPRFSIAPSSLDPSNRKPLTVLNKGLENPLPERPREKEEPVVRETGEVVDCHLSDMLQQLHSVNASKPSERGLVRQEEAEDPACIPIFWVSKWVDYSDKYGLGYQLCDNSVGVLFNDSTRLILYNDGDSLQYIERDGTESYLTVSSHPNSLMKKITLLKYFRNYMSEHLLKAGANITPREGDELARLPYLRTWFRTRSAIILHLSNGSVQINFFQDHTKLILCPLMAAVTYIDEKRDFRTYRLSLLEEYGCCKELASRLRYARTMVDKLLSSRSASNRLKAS
# G9a block – inhibitors of human histone lysine methyltransferase G9a | Potency, µM (top dose mostly 102 µM), inactives show at the top dose activity, negative = inhibition, most hits filed as inhibitors | Q96KQ7 | AID 504332 | actives 8.8% (n = 350,000) | G9a H3K9 monomethylation, AlphaScreen, 2 h; further: potency means the concentration at half of the fitted maximal effect; nearly all actives have a fitted effect of over 75% in size
#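 AlphaScreen detection with an anti-monomethyl H3K9 antibody quantified product after a 2 h room-temperature reaction containing 500 nM biotinylated H3K9 peptide, 20 µM SAM and 20 nM enzyme, which had been preincubated 15 min with compound.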
# VDR inhibitor – vitamin D3 receptor (human) inhibition; VDR-SRC2-3 peptide fluorescence polarization, 2 h; Potency, µM, without a hit: max response, negative = inhibition, hits mostly inhibitors; actives 0.93% (n = 400,000); further: potency means the concentration at half of the fitted maximal effect
#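 Inhibition of the VDR/SRC2-3 peptide interaction is quantified by fluorescence polarization. Compounds (23 nl, pintool) incubate with the reagents for 2 hours at ambient room temperature.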
# An asterisk follows results filed as active; ? = inconclusive; . = not tested or not shown; [ ] = another dose, or the depositor's remark. In the library only some 10% were active in any assay of this set; here they are far more common. Unless noted, the call rests on the fitted dose curve; in most records, active means well fitted curve in the direction sought with a large enough effect; inconclusive means small, poorly fitted or top-dose-only effect, or another doubt; inactive means no such curve, though single readings can be large; an effect the other way counts as inactive or inconclusive. Unless noted, on the % scale 0 is the no-effect control and ±100 the full control effect.
SMILES,MmCpn inh,Sfp PPTase inh,CCT chaperon mod,PLK1 PBD inh,G9a block,VDR inhibitor
CCOc1ccccc1C1C2C(=O)N(c3ccccc3)C(=O)C2ON1c1ccccc1 (configuration not stated),-0.6%,0.4%,0.5,-3.4%,?,-4.9%
COc1cc(NC(=O)CNC(c2ccccc2)c2ccccc2)cc(OC)c1OC,1.3%,11.6%,-2.1,4.8%,18.5%,-19.2%
COc1ccccc1N1CCN(Cc2cc(Br)c(O)c3ncccc23)CC1,2.0%,16.9%,-2.7,?,8.91µM*,-8.8%
CCOC(=O)CSc1nc(-c2ccccc2)ns1,-0.2%,15.8µM*,0.3,3.36µM*,8.91µM*,?
COc1ccc(CNC(=O)C2=CC(c3cccc(OC)c3)=NS(=O)(=O)N2C)cc1,.,.,.,.,-9.1%[59 µM],7.5%
COc1ccccc1-c1sc2ccccc2c1-c1ccc2c(c1)OCO2,?,-0.1%,-2.8,-9.3%,3.6%,1.7%
CCOC(=O)C(=NC(C)CC)NNc1cccc(C(F)(F)F)c1 (configuration not stated),1.0%,6.8%,1.6,2.6%,?,-3.0%
Cn1c(C(=O)NCCCN2CCCC2=O)cc2c(=O)n(C)c3ccccc3c21,0.0%,28.1%,-0.3,-8.8%,18.0%,-14.6%
CCCCCn1c(=O)c2c(nc3n2CCN3c2ccc(Br)cc2)n(C)c1=O,.,.,.,.,?,13.3%
Cc1cc(C)cc(-n2cc[nH]c2=S)c1,0.6%,15.7%,0.4,-13.1%,0.794µM*,3.2%
Cc1ccc2[nH]cc(C(=O)CN3CCN(c4ccccn4)CC3)c2c1,?,0.2%,-2.3,-6.0%,50.1µM*,5.2%
O=C(CSC1=Nc2ccccc2C2=NC(CC(=O)N3CCN(c4ccccc4)CC3)C(=O)N12)NCC1CCCO1 (configuration not stated),-1.8%,-5.9%,-4.2,-16.5%,50.1µM*,0.1%
O=C1N/C(=N/N=C/c2ccco2)SC1Cc1ccccc1 (configuration not stated),1.8%,-15.2%,-0.6,-2.2%,10.0%,-18.6%
Cc1ccc(N2C(=O)/C(=C/c3ccco3)SC2=S)cc1,0.7%,?,0.2,-8.7%,-16.6%,-5.9%
CCOc1ccccc1NC(=O)CCS(=O)(=O)c1ccc2c(c1)CCN2C(C)=O,0.7%,6.7%,-0.7,21.2µM*,14.2%,-5.1%
Cc1ccc(CSc2nc3cccnc3n2Cc2ccc(C(=O)NCCc3cccs3)cc2)cc1,.,.,.,.,3.1%[59 µM],1.0%
Nc1sc(-c2ccccc2)c(Cc2ccccc2)c1C(=O)O,-3.1%,-8.2%,-1.1,?,50.1µM*,14.4%
Cc1sc2nc(SCC(=O)NCc3ccco3)n(C)c(=O)c2c1C,-1.4%,9.6%,-3.3,-3.0%,-1.5%,-9.5%
NS(=O)(=O)c1ccc(NC(=S)NCc2cccs2)cc1,1.4%,20µM*,-0.1,23.8µM*,35.5µM*,-4.7%
CCOc1ccc(NC(=O)Cn2c(=O)cc(C)c3c(C)nn(-c4cccc(Cl)c4C)c32)cc1,.,.,.,.,6.7%[59 µM],7.5%
Cc1cc2c(cc1S(=O)(=O)N1CCN(c3ccc(Cl)cc3)CC1)OCCN2C,-0.3%,21.4%,0.6,-2.8%,28.2µM*,4.2%
O=[N+]([O-])c1cc(/C=N/n2c(-c3cccnc3)n[nH]c2=S)ccc1Cl,-1.1%,?,-2.9,-20.3%,1.26µM*,-37.4%
O=C(O)CN1C(=O)/C(=C\c2ccccc2OCc2ccc(F)cc2)SC1=S,1.8%,3.9%,-3.8,26.7µM*,50.1µM*,?
COc1cc(/C=N/NC(=S)NCCN2CCOCC2)ccc1O,0.2%,50.1µM*,-5.3,-3.8%,35.8%[59 µM],-8.0%
COc1ccc(CC(=O)Nc2nc3ccccc3s2)cc1S(=O)(=O)N1CCOCC1,1.3%,4.3%,2.1,21.2µM*,11.4%,?
SMILES,MmCpn inh,Sfp PPTase inh,CCT chaperon mod,PLK1 PBD inh,G9a block,VDR inhibitor
CC1C(=O)N2CCCc3cc(NC(=O)C4CC4)cc1c32 (configuration not stated),0.7%,.,3.6,-8.6%,-11.7%,-8.5%
O=C1[C@H]2[C@H]3[C@H](O)[C@H](O)C/C(=N/OC[C@@H](O)COCc4ccco4)[C@H]3CC[C@@H]2C(=O)N1c1cccc(Oc2ccccc2)c1,.,-13.5%,.,.,.,.
CN(C)CCNC(=O)c1coc(=O)c(Br)c1,0.7%,4.4%,-2.5,-6.3%,15.8µM*,26.6%
CCC(=O)N1c2ccc(S(=O)(=O)CCC(=O)NCc3ccccc3OC)cc2CC1C (configuration not stated),.,.,.,.,?,-13.9%
Cc1ccc2nc(Nc3ccc(Br)cc3)nc(-c3ccccc3)c2c1,.,.,.,.,47.6%[59 µM],-14.5%
COc1ccc2c(c1)Sc1ccccc1N2,-9.0%,-3.7%,-3.3,-18.9%,3.55µM*,5.1%
O=S(=O)(c1ccc(Cl)cc1)c1nc(-c2cccs2)oc1SCc1ccc(F)cc1,.,.,.,.,?,11.0%
COc1cccc(CCc2nnc(N)s2)c1,-2.4%,-15.5%,-0.3,?,79.4µM*,-6.9%
CCOC(=O)Nc1nc(-c2ccccc2)c(C(=O)c2ccccc2)s1,?,14.6%,0.4,-2.3%,0.5%,7.4%
CCOC(=O)C1=C(N)Oc2cc(O)ccc2C1c1ccccc1 (configuration not stated),1.1%,6.0%,1.2,-1.1%,3.4%[0.501 µM],-20.0%
Cc1ccc(NC(=S)NNC(=S)Nc2ccc(C)cc2)cc1,.,.,0.5,?,.,79.4µM*
COc1ccccc1-c1cc2nc(C)c(CCC(=O)NCCc3ccc(SC)cc3)c(C)n2n1,.,.,.,.,-10.0%[59 µM],-0.9%
CSc1ccc(CCNC(=O)C(C)n2nc(C)c3c(C)n(-c4ccccc4)nc3c2=O)cc1 (configuration not stated),.,.,.,.,?,15.8%
COCCNCCOc1ccccc1-c1ccccc1,-0.2%,50.1µM*,-1.3,-6.2%,10µM*,28.3%
CCC(=O)N1CCc2cc(S(=O)(=O)NC(C(=O)NCc3ccc(OC)cc3)C(C)C)ccc21 (configuration not stated),.,.,.,.,8.8%[59 µM],-5.8%
O=C(NNS(=O)(=O)c1ccc(Br)cc1)c1csnn1,0.9%,-9.9%,-1.2,-11.7%,50.1µM*,-10.9%
OC(c1ccccc1)c1nc(-c2ccccc2)cs1 (configuration not stated),.,.,0.5,-3.6%,.,.
CCC(C)C(=O)N1CCCC(c2nc(-c3cccs3)no2)C1 (configuration not stated),0.9%,23.1%,-2.0,-4.3%,18.2%[59 µM],9.9%
COc1ccnc(Oc2ccccc2)c1C(=O)N/C=N/OCc1ccc(F)cc1Cl,3.7%,?,3.1,-2.3%,-10.0%[59 µM],12.7%
C[N+]1(CC(=O)OCCCc2ccccc2)CCCC1,-2.4%,0.8%,-3.0,-21.0%,10µM*,-8.4%
C[C@@](O)(/C=C/[C@H]1CC=CC(=O)O1)[C@@H](C[C@@H](O)\C=C/C=C\C=C\CO)OP(=O)(O)O,.,1.7%,.,.,-2.9%[12.7 µM],-3.8%
Cc1ccc(S(=O)(=O)Nc2cc(=O)[nH]c(SCC(=O)Nc3ccccc3Cl)n2)cc1,-1.7%,12.5%,1.8,-1.8%,56.2µM*,-9.1%
COc1ccc(NC(=O)c2ccc(-c3ccc(C)c4ccccc34)o2)cc1,-8.3%,?,-2.0,-11.2%,39.8µM*,-0.2%
CCCCC1=CC2=C(OC(C)=O)C(=O)C(C)(OC(=O)CCC(=O)OC)C(=O)C2=CO1 (configuration not stated),.,16.7%,.,.,.,4.6%
O=C1CCCN1CCCNc1ncnc2c1[nH]c1ccc(Cl)cc12,-1.0%,3.3%,-5.9,-5.9%,-44.2%[59 µM],1.1%

# Bioassay records (PubChem BioAssay)
